Results taken from PubChem BioAssay (Tox21).
Values joined by “and” are separate entries in the source; they are usually repeats but may differ in a detail not shown here. Identical values can stand only once. Results filed as inconclusive are left out. A call without a number means that no potency is given here. Active and inactive are the calls of the source. Unless noted, the call rests on the fitted dose curve; in most records, active means well fitted curve in the direction sought with a large enough effect in the repeat runs; inconclusive means weak or mixed curves; inactive means no such curve, though single readings can be large; an effect the other way counts as inactive or inconclusive.

Key:
[1] = qHTS assay to identify small molecule agonists of the peroxisome proliferator-activated receptor delta (PPARd) signaling pathway - cell viability counter screen (AID 743211); further: nearly all actives have a fitted effect of over 55% in size; further: potency means the concentration at half of the fitted maximal effect
How it was run: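 Viability was measured as CellTiter-Glo luminescence (30 min, room temperature) in the same wells as the beta-lactamase readout. GeneBLAzer PPARd UAS-bla HEK293H cells received compound after 5 h plating and were incubated 17 h at 37 C.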

[2] = target: Peroxisome proliferator-activated receptor delta (Homo sapiens) (UniProt Q03181); assay: qHTS assay to identify small molecule agonists of the peroxisome proliferator-activated receptor delta (PPARd) signaling pathway (AID 743212; calls by dose curve)
How it was run: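 A PPARd-bla HEK293H line with beta-lactamase under an Upstream Activator Sequence is treated with compounds at 37 C. Substrate loading for 2 h at room temperature precedes the fluorescence measurement.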

[3] = target: Peroxisome proliferator-activated receptor delta (Homo sapiens) (UniProt Q03181); assay: qHTS assay to identify small molecule antagonists of the peroxisome proliferator-activated receptor delta (PPARd) signaling pathway (AID 743215; active means well fitted inhibition curve with a large enough effect in the signal ratio in the repeat runs, not every such curve was filed as active; the % refers to the signal ratio;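 further: cells stimulated with agonist L165041 at 300 nM final during compound exposure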; further: potency means the concentration at half of the fitted maximal effect)
How it was run: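 Inhibition of L165041-driven (300 nM final) PPARd signaling is scored in HEK293H UAS-bla cells. Exposure lasts 17 h at 37 C; beta-lactamase activity is then read by FRET substrate fluorescence after 2 h at room temperature.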

[4] = target: Bile acid receptor (Homo sapiens) (UniProt Q96RI1); assay: qHTS assay to identify small molecule antagonists of the farnesoid-X-receptor (FXR) signaling pathway (AID 743217; active means well fitted inhibition curve with a large enough effect in the signal ratio in the repeat runs, not every such curve was filed as active; the % refers to the signal ratio)
How it was run: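 Antagonist mode against 50 uM (final) chenodeoxycholic acid stimulation in FXR-bla HEK 293T cells, 16 h at 37 °C. Inhibition detected as reduced beta-lactamase activity via LiveBLAzer B/G FRET fluorescence after 2 h at room temperature.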

[5] = qHTS assay to identify small molecule agonists of the farnesoid-X-receptor (FXR) signaling pathway - cell viability counter screen (AID 743218); further: nearly all actives have a fitted effect of over 45% in size
How it was run: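 Cytotoxicity counter-screen run in parallel, same wells: FXR-UAS-bla HEK 293T cells dosed 16 h at 37 C, viability read by CellTiter-Glo luminescence after 30 min at room temperature.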

[6] = target: Bile acid receptor (Homo sapiens) (UniProt Q96RI1); assay: qHTS assay to identify small molecule agonists of the farnesoid-X-receptor (FXR) signaling pathway (AID 743220; active means well fitted activation curve with a large enough effect in the signal ratio in the repeat runs, not every such curve was filed as active; the % refers to the signal ratio)
How it was run: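 Beta-lactamase reporter under UAS control in GeneBLAzer FXR HEK 293T cells (5000/well) measured with LiveBLAzer FRET substrate after 2 h at room temperature. Compound exposure lasted 16 h at 37C.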

[7] = qHTS assay to identify small molecule antagonists of the farnesoid-X-receptor (FXR) signaling pathway - cell viability counter screen (AID 743221; active means well fitted cell-killing curve with a large enough effect in the repeat runs, not every such curve was filed as active; further: nearly all actives have a fitted effect of over 50% in size)
How it was run: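 Cytotoxicity counter screen run in the FXR-bla reporter wells: HEK 293T cells exposed to compound with 50 uM (final) chenodeoxycholic acid for 16 h, 37 C, then viability measured by CellTiter-Glo luminescence after 30 min, room temperature.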

[8] = target: Vitamin D3 receptor (Homo sapiens) (UniProt P11473); assay: qHTS assay to identify small molecule agonists of the vitamin D receptor (VDR) signaling pathway (AID 743222; calls by dose curve)
How it was run: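 Quantitative HTS agonist-mode screen: compounds in DMSO were pin-transferred onto VDR-bla cells and incubated 16 h at 37C, 5% CO2. Reporter activity was detected with LiveBLAzer B/G FRET substrate after 2 h at room temperature.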

[9] = target: Vitamin D3 receptor (Homo sapiens) (UniProt P11473); assay: qHTS assay to identify small molecule antagonists of the vitamin D receptor (VDR) signaling pathway (AID 743223; active means well fitted inhibition curve with a large enough effect in the signal ratio in the repeat runs, not every such curve was filed as active; the % refers to the signal ratio)
How it was run: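 Antagonist mode: compound added to VDR-bla cells alongside agonist 1alpha,25-dihydroxyvitamin D3 (3 nM final), incubation 16 h at 37C. Read-out is LiveBLAzer FRET fluorescence, 2 h at room temperature.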

[10] = qHTS assay to identify small molecule antagonists of the vitamin D receptor (VDR) signaling pathway - cell viability counter screen (AID 743225); further: nearly all actives have a fitted effect of over 50% in size
How it was run: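 Cytotoxicity counter screen read by CellTiter-Glo luminescence (30 min, room temperature) in the same wells as the VDR-bla antagonist readout. HEK 293T VDR-UAS-bla cells had 16 h at 37C with compound and 3 nM (final) 1-alpha,25-dihydroxyvitamin D3, then 2 h with FRET substrate.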

[11] = qHTS assay to identify small molecule agonists of the NFkB signaling pathway (AID 1159509; active means well fitted curve in the direction sought with a large enough effect in the signal ratio in the repeat runs, not every such curve was filed as active; the % refers to the signal ratio; further: series mostly up to about 61 µM)
How it was run: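 NFkB-bla ME-180 cells carry a beta-lactamase reporter under an NF-kB response element. They were plated overnight, then exposed to compounds for 5 h at 37 C. Read-out is LiveBLAzer FRET after 1.5 hr at room temperature (405 nm excitation; 460/530 nm emission).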

[12] = qHTS assay to identify small molecule agonists of the NFkB signaling pathway - cell viability counter screen (AID 1159515; calls by dose curve; further: series mostly up to about 61 µM; nearly all actives have a fitted effect of over 55% in size)
How it was run: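 Multiplexed viability readout: after the 5 hr compound exposure and 1.5 hr FRET substrate step, CellTiter-Glo reagent went into the same NFkB-bla ME-180 wells; ATP luminescence was measured after 30 min at room temperature.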

[13] = qHTS assay to identify small molecule agonists of the endoplasmic reticulum stress response signaling pathway (AID 1159516; active means well fitted activation curve with a large enough effect in the signal ratio in the repeat runs, not every such curve was filed as active; the % refers to the signal ratio)
How it was run: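 Tox21 10K library screened in quantitative HTS format on ESRE-bla HeLa cells, a beta-lactamase reporter under ER stress response element control; 5 hr treatment, FRET read.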

[14] = qHTS assay to identify small molecule agonists of the endoplasmic reticulum stress response signaling pathway - cell viability counter screen (AID 1159517; calls by dose curve; further: series mostly up to about 61 µM; nearly all actives have a fitted effect of over 50% in size)
How it was run: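 CellTiter-Glo was added to wells already read for beta-lactamase FRET, and luminescence was recorded 30 min later. Cells: ESRE-bla HeLa, 1,500 per well, compound exposure 5 hr at 37 C.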

[15] = qHTS assay to identify small molecule antagonists of the retinoid-related orphan receptor gamma (ROR-gamma) signaling pathway - cell viability counter screen (AID 1159520); further: nearly all actives have a fitted effect of over 50% in size
How it was run: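 Tet-on ROR gamma CHO cells (1,000/well) were plated 4 hr, given compounds in DMSO for 2 hr at 37 C, then induced with 1 uM final doxycycline for 16 hr. Viability was read as ATP by CellTiter-Glo luminescence after 30 min.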

[16] = qHTS assay to identify small molecule agonists of the AP-1 signaling pathway - cell viability counter screen (AID 1159525; calls by dose curve; further: nearly all actives have a fitted effect of over 55% in size)
How it was run: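 ME-180 AP-1-bla, 2500 cells/well, Opti-MEM + 0.5% dialyzed FBS; overnight 37 °C; cpd 15-pt titration, 5 h 37 °C; CellTiter-Glo 30 min RT; luminescence read; normalised to TOAB and DMSO controls.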

[17] = qHTS assay to identify small molecule agonists of the AP-1 signaling pathway (AID 1159526; calls by dose curve)
[18] = qHTS assay to identify small molecule antagonists of the peroxisome proliferator-activated receptor delta (PPARd) signaling pathway - cell viability counter screen (AID 743213); further: nearly all actives have a fitted effect of over 50% in size
How it was run: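 In this counter screen, HEK293H cells carrying a UAS-beta-lactamase reporter are co-treated with test compounds and 300 nM L165041 (final) for 17 h at 37 C; cell viability is quantified by CellTiter-Glo luminescence.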

[19] = target: Nuclear receptor ROR-gamma (Homo sapiens) (UniProt P51449); assay: qHTS assay to identify small molecule antagonists of the retinoid-related orphan receptor gamma (ROR-gamma) signaling pathway (AID 1159521; further: nearly all actives have a fitted effect of over 50% in size; further: potency means the concentration at half of the fitted maximal effect)
How it was run: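 Antagonist read-out: drop in luminescence (ONE-Glo) from an RORE-LUC reporter in CHO cells with doxycycline-inducible ROR-gamma; 2 hr compound pretreatment, 1 uM doxycycline, 16 hr incubation at 37 C.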

[20] = qHTS assay to identify small molecule agonists of the vitamin D receptor (VDR) signaling pathway - cell viability counter screen (AID 743224)
How it was run: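 Viability is measured in the same wells as the VDR-bla reporter assay: after 16 h compound treatment and 2 h substrate loading, CellTiter-Glo is added and luminescence read 30 min later.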

Sequence of Bile acid receptor (Homo sapiens) (Q96RI1 whole entry, looked up): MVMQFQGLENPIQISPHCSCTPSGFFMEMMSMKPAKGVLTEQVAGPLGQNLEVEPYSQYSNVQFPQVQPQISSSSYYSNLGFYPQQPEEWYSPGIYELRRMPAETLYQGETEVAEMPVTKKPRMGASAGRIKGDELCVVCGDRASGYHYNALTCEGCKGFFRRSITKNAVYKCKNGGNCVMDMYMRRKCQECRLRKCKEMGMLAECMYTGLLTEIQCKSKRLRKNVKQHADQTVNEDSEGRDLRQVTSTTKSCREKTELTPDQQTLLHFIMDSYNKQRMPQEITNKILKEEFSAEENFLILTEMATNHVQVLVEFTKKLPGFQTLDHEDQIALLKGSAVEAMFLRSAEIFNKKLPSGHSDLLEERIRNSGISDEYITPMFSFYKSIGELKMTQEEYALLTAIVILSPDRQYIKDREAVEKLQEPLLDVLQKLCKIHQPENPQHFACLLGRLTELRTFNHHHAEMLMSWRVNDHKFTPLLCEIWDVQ
Sequence of Vitamin D3 receptor (Homo sapiens) (P11473 whole entry, looked up): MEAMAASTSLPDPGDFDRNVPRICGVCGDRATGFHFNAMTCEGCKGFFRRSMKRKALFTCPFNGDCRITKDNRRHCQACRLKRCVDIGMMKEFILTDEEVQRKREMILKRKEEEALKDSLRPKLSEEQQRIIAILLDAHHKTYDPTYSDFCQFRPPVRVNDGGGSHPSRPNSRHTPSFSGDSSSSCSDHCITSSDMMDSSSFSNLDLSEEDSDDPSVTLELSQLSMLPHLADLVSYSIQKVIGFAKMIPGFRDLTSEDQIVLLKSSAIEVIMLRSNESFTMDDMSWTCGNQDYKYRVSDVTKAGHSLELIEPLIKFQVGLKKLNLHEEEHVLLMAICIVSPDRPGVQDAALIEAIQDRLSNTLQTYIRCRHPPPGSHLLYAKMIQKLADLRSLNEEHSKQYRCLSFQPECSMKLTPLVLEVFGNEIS
Sequence of Peroxisome proliferator-activated receptor delta (Homo sapiens) (Q03181 whole entry, looked up): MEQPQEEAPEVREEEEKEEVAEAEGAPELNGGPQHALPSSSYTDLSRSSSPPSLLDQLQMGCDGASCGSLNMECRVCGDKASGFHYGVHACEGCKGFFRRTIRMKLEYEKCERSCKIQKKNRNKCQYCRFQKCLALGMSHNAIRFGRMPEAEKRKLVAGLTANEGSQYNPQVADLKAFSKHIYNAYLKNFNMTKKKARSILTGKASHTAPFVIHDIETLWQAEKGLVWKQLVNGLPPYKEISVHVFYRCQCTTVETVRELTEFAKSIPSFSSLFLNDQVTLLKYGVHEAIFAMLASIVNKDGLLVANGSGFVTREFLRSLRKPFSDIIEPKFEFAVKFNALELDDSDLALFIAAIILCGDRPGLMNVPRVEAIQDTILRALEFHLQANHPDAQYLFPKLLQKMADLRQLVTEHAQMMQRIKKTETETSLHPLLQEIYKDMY

SMILES	Potency [1]	outcome [2]	Potency [3]	outcome [4]	Potency [5]	outcome [6]	Potency [7]	outcome [8]	outcome [9]	Potency [10]	outcome [11]	outcome [12]	outcome [13]	outcome [14]	outcome [15]	Potency [16]	outcome [17]	Potency [18]	Potency [19]	Potency [20]
COCCc1ccc(OCC(O)CNC(C)C)cc1 (centres undefined)	inactive	inactive	inactive	inactive	inactive	inactive	inactive	inactive	inactive	inactive	inactive	inactive	inactive	inactive	inactive	inactive	inactive	–	–	–
CCCCCOC(=O)CCCCC	inactive	inactive	inactive	–	inactive	–	inactive	inactive	inactive	inactive	inactive	inactive	inactive	inactive	inactive	–	inactive	inactive	inactive	–
CC(C)(C)c1ccc(O)c(O)c1	25.4 µM (active)	–	50.7 µM (active)	–	inactive	–	inactive	inactive	–	–	inactive	inactive	inactive	inactive	inactive	–	–	–	25.2 µM (active) and 27.3 µM (active)	–
CC(C)NCCCC1(C(N)=O)c2ccccc2-c2ccccc21	inactive	inactive	–	–	inactive	–	inactive	inactive	inactive	inactive	inactive	inactive	inactive	inactive	inactive	–	inactive	–	inactive	inactive
NC(=O)c1ccc(N)cc1	inactive	–	–	inactive	inactive	inactive	inactive	inactive	inactive	inactive	inactive	inactive	inactive	inactive	inactive	–	inactive	inactive	inactive	inactive
C=C[Si](OC(=C)C)(OC(=C)C)OC(=C)C	inactive	inactive	inactive	inactive	inactive	inactive	inactive	inactive	inactive	inactive	inactive	inactive	inactive	inactive	inactive	–	inactive	inactive	inactive	inactive
CC[N+](C)(C)c1cccc(O)c1	inactive	inactive	inactive	inactive	inactive	inactive	inactive	–	–	inactive	inactive	inactive	inactive	inactive	inactive	–	inactive	inactive	inactive	–
COC(=O)c1c(Cl)c(Cl)c(C(=O)OC)c(Cl)c1Cl	inactive	inactive	inactive	inactive	inactive	inactive	inactive	inactive	–	inactive	inactive	inactive	inactive	inactive	inactive	inactive	–	inactive	inactive	inactive
CN1CCN(c2cc3c(cc2F)c(=O)c(C(=O)O)cn3-c2ccc(F)cc2)CC1	inactive	–	–	inactive	inactive	inactive	inactive	inactive	–	–	inactive	inactive	inactive	inactive	inactive	–	inactive	inactive	inactive	inactive
CC(NC(CCc1ccccc1)C(=O)O)C(=O)N1C(=O)N(C)CC1C(=O)O (centres undefined)	inactive	inactive	inactive	inactive	–	inactive	inactive	inactive	inactive	inactive	inactive	inactive	inactive	–	inactive	inactive	inactive	inactive	inactive	inactive
N=c1nc(N2CCCCC2)cc(N)n1O	inactive	inactive	inactive	inactive	inactive	inactive	inactive	–	–	inactive	inactive	inactive	inactive	inactive	inactive	–	inactive	inactive	inactive	inactive
CC(C)(C)NCCNC(C)(C)C	inactive	inactive	inactive	inactive	inactive	inactive	inactive	inactive	–	inactive	inactive	inactive	inactive	–	inactive	inactive	inactive	inactive	inactive	inactive
Cn1c(N)c(N=O)c(=O)n(C)c1=O	inactive	inactive	inactive	–	inactive	–	–	inactive	inactive	inactive	inactive	inactive	inactive	inactive	inactive	–	inactive	inactive	inactive	inactive
CCCCCCCCCCCC	inactive	–	–	–	inactive	–	inactive	–	–	inactive	inactive	inactive	inactive	inactive	inactive	–	inactive	inactive	inactive	–
CCOC(=O)C(=O)OCC	inactive	inactive	inactive	–	inactive	–	inactive	inactive	inactive	inactive	inactive	inactive	inactive	inactive	inactive	–	inactive	inactive	inactive	–
CC(=O)OCC(=O)[C@@]1(O)CCC2C3CCC4=CC(=O)CC[C@]4(C)C3[C@@H](O)C[C@@]21C (some centres undefined)	inactive	inactive	inactive	inactive	inactive	inactive	–	inactive	inactive	inactive	inactive	inactive	inactive	–	inactive	inactive	inactive	inactive	inactive	inactive
